Experiment in all cases: PBM binding z-score (relative to random genomic background probes); higher = stronger binding; sequences stand for … in GC…GCGATTGACAGCGTAGAATGAAGG
Assay [1] concerns FXR:RXRa (NR concentration 270 nM, RXRa partner concentration 90 nM). The method in brief: (§1)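 Custom Agilent 4×180K protein-binding microarrays carried double-stranded probes. Their 34-nt variable regions held direct-repeat seeds, single-nucleotide variants, half-site ablations and random human genomic background sequences. Arrays were incubated 1 h with ligand-free nuclear receptor dimers in PBS pH 7.4, 2% milk, 0.02% Triton X-100, 1 mM DTT, 0.2 mg/mL BSA and 0.4 mg/ml salmon testes DNA. Antibodies against each partner (one per run) detected binding, and scanned fluorescence was regression-normalized. Binding z-scores use random background probes as reference.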

The test system of assay [2] is LXRa:RXRa (NR concentration 270 nM, RXRa partner concentration 90 nM). The method in brief:
as §1

For assay [3], the system named is LXRa homodimer (NR concentration 270 nM). The method in brief: as §1
Assay [4] has as its system LXRb:RXRa (NR concentration 270 nM, RXRa partner concentration 90 nM). The method in brief:
as §1

Assay [5] relates to LXRb homodimer (NR concentration 270 nM). The method in brief:
as §1

For assay [6], the system named is PPARa:RXRa (NR concentration 270 nM, RXRa partner concentration 90 nM). The method in brief: as §1
Assay [7] has as its system PPARg:RXRa (NR concentration 180 nM, RXRa partner concentration 90 nM). The method in brief:
as §1

In assay [8] the test system is PPARg:RXRa 270nM:90nM, anti-RXR (NR concentration 270 nM, RXRa partner concentration 90 nM). The method in brief:
as §1

Assay [9] relates to PPARg:RXRa 30nM:10nM, anti-RXR (NR concentration 30 nM, RXRa partner concentration 10 nM). The method in brief: as §1
Assay [10] relates to PPARg:RXRa 90nM:30nM, anti-RXR (NR concentration 90 nM, RXRa partner concentration 30 nM). The method in brief: as §1
In assay [11] the test system is PPARg:RXRa DBDmut IVT, anti-RXR (DBD mutation: RXRa K156A/R161A, NR concentration 270 nM, RXRa partner concentration 90 nM). The method in brief:
as §1

Assay [12] deals with PPARg:RXRa IVT, anti-PPARg (NR concentration 270 nM, RXRa partner concentration 90 nM). The method in brief:
as §1

Assay [13] has as its system PPARg DBDmut:RXRa IVT, anti-PPARg (DBD mutation: PPARg1 K132A/R137A, NR concentration 270 nM, RXRa partner concentration 90 nM). The method in brief:
as §1

The test system of assay [14] is PPARg DBDmut IVT, anti-PPARg (DBD mutation: PPARg1 K132A/R137A, NR concentration 270 nM). The method in brief: as §1
In assay [15] the test system is PPARg homodimer (NR concentration 180 nM). The method in brief: as §1
Assay [16] relates to PXR:RXRa (NR concentration 270 nM, RXRa partner concentration 90 nM). The method in brief:
as §1

In assay [17] the test system is PXR homodimer (NR concentration 270 nM). The method in brief: as §1
Assay [18] relates to RARa:RXR (NR concentration 270 nM, RXRa partner concentration 90 nM). The method in brief: as §1
Assay [19] relates to RARa homodimer (NR concentration 270 nM). The method in brief: as §1
Assay [20] relates to RARb:RXRa (NR concentration 270 nM, RXRa partner concentration 90 nM). The method in brief: as §1

Take ACTAGTTGGTCAGCTGAGGTCGCACACAATTCGG: the PBM binding z-score came out at 1.01 in assay [1]; 0.732 in assay [2]; 0.139 in assay [3]; 1.1 in [4]; 0.147 in [5]; 1.49 in assay [6]. Besides, the PBM binding z-score in [7] is 0.497; in assay [8], 0.445; in assay [9], -0.204; in assay [10], 0.316; in assay [11] it was 1.03; in assay [12], 1.57. Also, the PBM binding z-score amounted to 0.582 in assay [13]; 0.333 in [14]; 0.559 in assay [15]; 3.02 in [16]; 0.134 in [17]; 1.79 in assay [18]. The PBM binding z-score in assay [19] was -0.0842; in assay [20] it was 1.91.
As for TCATGTAGATCAATAGAGGTTAAGAAAGTGCGCT, the PBM binding z-score was 1.01 in assay [1]; 3.41 in [2]; 0.701 in [3]; 1.95 in [4]; 0.112 in [5]; 1.83 in [6]. Besides, the PBM binding z-score turned out to be 0.225 in assay [7]; 1.59 in assay [8]; 3.1 in assay [9]; 1.96 in assay [10]; 2.25 in assay [11]; 0.891 in [12]. Besides, the PBM binding z-score was found to be 0.493 in assay [13]; 0.436 in assay [14]; 0.475 in [15]; 3.08 in assay [16]; 0.426 in assay [17]; 1.85 in assay [18]. Besides, the PBM binding z-score in [19] is 0.825; in assay [20] it was 1.02.
Turning to CAAACTAGGTCACAGAGCTCAAAGTCCGTGCGTA, the PBM binding z-score in [1] stood at 4.29; in assay [2], 3.18; in [3], 0.278; in assay [4], 2.01; in [5] it was 0.231; in assay [6], 5.45. In addition, the PBM binding z-score in [7] was 8.88; in assay [8], 7.47; in [9], 5.2; in assay [10] it was 7.26; in assay [11] it was 8.61; in assay [12], 8.86. In addition, the PBM binding z-score was 3.69 in assay [13]; 1.2 in [14]; 1.74 in assay [15]; 1.81 in assay [16]; -0.0569 in assay [17]; 2.68 in [18]. Further, the PBM binding z-score in [19] is 0.446; in assay [20] it was 4.13.
With TCATATGGGTAAACAGGTGAAAGTCCGTAAGTTA, the PBM binding z-score was 0.13 in [1]; 0.314 in assay [2]; -0.0837 in [3]; 0.449 in assay [4]; -0.731 in assay [5]; 1.85 in assay [6]. For the same sequence, the PBM binding z-score in assay [7] is 2.04; in [8], 2.98; in assay [9], 2.52; in assay [10], 2.89; in assay [11] it was 4.06; in assay [12], 3.99. The PBM binding z-score was 0.27 in assay [13]; 0.486 in assay [14]; 0.322 in assay [15]; 0.505 in assay [16]; 0.00205 in assay [17]; 0.571 in assay [18]. Further, the results for the PBM binding z-score in [19] and in assay [20] were -0.0494 and 0.316, respectively.
With TGAATGAGGTTATAAGGTCAGGGAACGTTGCAAA, the PBM binding z-score in [1] worked out at 5.12; in assay [2], 4.24; in assay [3] it was 0.615; in [4] it was 3.38; in assay [5], 0.153; in assay [6] it was 5.17. In addition, the PBM binding z-score in assay [7] was 5.07; in assay [8], 5.43; in assay [9] it was 2.33; in assay [10], 4.46; in assay [11], 2.58; in assay [12] it was 4.37. For the same sequence, the PBM binding z-score in assay [13] was found to be 1.54; in assay [14], 1.21; in [15], 2.82; in [16] it was 4.17; in [17], 0.241; in assay [18], 5.68. For the same sequence, the PBM binding z-score in assay [19] came out at 0.814; in [20] it was 3.88.
In the case of CTCGAATGGTCGTGCTCAGGTGAGTATACCAAAC, the PBM binding z-score in assay [1] is -0.179; in assay [2] it was -0.419; in assay [3], -0.51; in assay [4], -0.227; in assay [5], -0.231; in [6], -0.0651. Besides, the PBM binding z-score was -0.329 in assay [7]; -0.395 in assay [8]; -0.488 in assay [9]; -0.372 in assay [10]; -0.307 in assay [11]; 0.137 in [12]. Besides, the PBM binding z-score in assay [13] is -1.36; in [14], 0.0362; in assay [15] it was -1; in [16], -0.335; in assay [17], -0.382; in assay [18] it was 0.107. Also, the PBM binding z-score in [19] was determined as 0.169; in assay [20], 0.0892.
